Reference: PubChem BioAssay AID1159580 (chemical genetic matrix, 2015)
Out of some 5,500 compounds screened, about 2,000 (36%) were called active. Another 18% or so got no clear call; they are omitted. No stated cut-off is given here; in the data, active means normalized growth mostly below about 0.91 (no sharp cut-off); inconclusive means no clear call, values can overlap the other calls; inactive means mostly above about 0.92. The list shows a part of the results.

Assay: chemical genetic growth profiling, strain panel (AID 1159580);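 further: tested at 20 µM; growth read once vehicle control cultures reached saturation at 30 °C; 1 = growth at the plate median or of vehicle wells; lower values mean less growth of the strain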
Details: growth OD

Measured: normalized growth

O=c1c(O)c(-c2ccccc2)oc2ccc3occc3c12
inactive: S. cerevisiae deletion strains, locus YKL068W, active compounds read low 0.962 | S. cerevisiae deletion strains, locus YKL085W, strain MDH1 (second series), active compounds read low 0.937 | S. cerevisiae deletion strains, locus YKL085W, strain MDH1, active compounds read low 0.937 | S. cerevisiae deletion strains, locus YKL190W, strain CNB1, active compounds read low 0.941 | S. cerevisiae deletion strains, locus YKR026C, strain gcn3, active compounds read low 0.954 | S. cerevisiae deletion strains, locus YKR091W, strain srl3, active compounds read low 0.974 | S. cerevisiae deletion strains, locus YLL041C, strain sdh2, active compounds read low 0.948 | S. cerevisiae deletion strains, locus YLR039C, strain RIC1, active compounds read low 0.878 | S. cerevisiae deletion strains, locus YLR113W, strain HOG1, active compounds read low 0.893 | S. cerevisiae deletion strains, locus YLR262C, strain YPT6, active compounds read low 0.946 | S. cerevisiae deletion strains, locus YLR357W, strain rsc2, active compounds read low 0.87 | S. cerevisiae deletion strains, locus YLR384C, strain iki3, active compounds read low 0.954 | S. cerevisiae deletion strains, locus YML016C, strain PPZ1, active compounds read low 0.939 | S. cerevisiae deletion strains, locus YMR231W, strain pep5, active compounds read low 1 | S. cerevisiae deletion strains, locus YMR307W, strain GAS1, active compounds read low 0.687 | S. cerevisiae deletion strains, locus YNL128W, strain TEP1, active compounds read low 0.911 | S. cerevisiae deletion strains, locus YNL183C, strain NPR1, active compounds read low 0.884 | S. cerevisiae deletion strains, locus YNL248C, strain rpa49, active compounds read low 0.953 | S. cerevisiae deletion strains, locus YNL250W, strain rad50, active compounds read low 0.921 | S. cerevisiae deletion strains, locus YNL322C, strain KRE1, active compounds read low 0.954 | S. cerevisiae deletion strains, locus YNR049C, strain mso1, active compounds read low 0.93 | S. cerevisiae deletion strains, locus YOL012C, strain htz1 1.09 | S. cerevisiae deletion strains, locus YOR061W, strain CKA2, active compounds read low 0.935 | S. cerevisiae deletion strains, locus YOR069W, strain VPS5, active compounds read low 0.932 | S. cerevisiae deletion strains, locus YOR231W, strain MKK1, active compounds read low 0.909 | S. cerevisiae deletion strains, locus YPL241C, strain CIN2, active compounds read low 0.966 | S. cerevisiae deletion strains, locus YPL256C, strain CLN2, active compounds read low 0.982 | S. cerevisiae deletion strains, locus YPR141C, strain kar3, active compounds read low 0.956
active: S. cerevisiae deletion strains, locus YJR075W, strain HOC1, active compounds read low 0.861 | S. cerevisiae deletion strains, locus YKL009W, strain mrt4, active compounds read low 0.793 | S. cerevisiae deletion strains, locus YKL160W, strain elf1, active compounds read low 0.687 | S. cerevisiae deletion strains, locus YKR001C, strain vps1, active compounds read low 0.772 | S. cerevisiae deletion strains, locus YLL001W, strain dnm1, active compounds read low 0.657 | S. cerevisiae deletion strains, locus YLL026W, active compounds read low 0.867 | S. cerevisiae deletion strains, locus YLR027C, strain aat2, active compounds read low 0.795 | S. cerevisiae deletion strains, locus YLR058C, strain SHM2, active compounds read low 0.854 | S. cerevisiae deletion strains, locus YLR102C, strain apc9, active compounds read low 0.912 | S. cerevisiae deletion strains, locus YLR221C, strain rsa3, active compounds read low 0.844 | S. cerevisiae deletion strains, locus YLR258W, strain gsy2, active compounds read low 0.745 | S. cerevisiae deletion strains, locus YLR262C, strain YPT6 (second series), active compounds read low 0.795 | S. cerevisiae deletion strains, locus YLR268W, strain sec22, active compounds read low 0.77 | S. cerevisiae deletion strains, locus YLR320W, strain mms22, active compounds read low 0.76 | S. cerevisiae deletion strains, locus YLR330W, strain CHS5, active compounds read low 0.847 | S. cerevisiae deletion strains, locus YLR342W, strain FKS1 (second series), active compounds read low 0.755 | S. cerevisiae deletion strains, locus YLR342W, strain FKS1, active compounds read low 0.796 | S. cerevisiae deletion strains, locus YLR370C, strain arc18, active compounds read low 0.768 | S. cerevisiae deletion strains, locus YLR371W, strain rom2, active compounds read low 0.655 | S. cerevisiae deletion strains, locus YLR418C, strain cdc73, active compounds read low 0.451 | S. cerevisiae deletion strains, locus YML032C, strain rad52, active compounds read low 0.685 | S. cerevisiae deletion strains, locus YML120C, strain ndi1, active compounds read low 0.753 | S. cerevisiae deletion strains, locus YML124C, strain tub3, active compounds read low 0.899 | S. cerevisiae deletion strains, locus YMR058W, strain fet3, active compounds read low 0.817 | S. cerevisiae deletion strains, locus YMR078C, strain ctf18, active compounds read low 0.852 | S. cerevisiae deletion strains, locus YMR125W, strain sto1, active compounds read low 0.877 | S. cerevisiae deletion strains, locus YMR129W, active compounds read low 0.88 | S. cerevisiae deletion strains, locus YMR205C, strain PFK2, active compounds read low 0.611 | S. cerevisiae deletion strains, locus YMR223W, strain ubp8, active compounds read low 0.762 | S. cerevisiae deletion strains, locus YMR263W, strain SAP30, active compounds read low 0.854 | S. cerevisiae deletion strains, locus YNL067W, strain RPL9B, active compounds read low 0.863 | S. cerevisiae deletion strains, locus YNL071W, strain lat1, active compounds read low 0.363 | S. cerevisiae deletion strains, locus YNL209W, strain ssb2, active compounds read low 0.853 | S. cerevisiae deletion strains, locus YNL233W, strain BNI4, active compounds read low 0.693 | S. cerevisiae deletion strains, locus YNL271C, strain bni1, active compounds read low 0.889 | S. cerevisiae deletion strains, locus YNL298W, strain CLA4, active compounds read low 0.887 | S. cerevisiae deletion strains, locus YNL307C, strain MCK1, active compounds read low 0.521 | S. cerevisiae deletion strains, locus YNL322C, strain KRE1 (second series), active compounds read low 0.814 | S. cerevisiae deletion strains, locus YNR052C, strain pop2, active compounds read low 0.864 | S. cerevisiae deletion strains, locus YOL147C, strain pex11, active compounds read low 0.703 | S. cerevisiae deletion strains, locus YOR001W, strain rrp6, active compounds read low 0.826 | S. cerevisiae deletion strains, locus YOR070C, strain gyp1, active compounds read low 0.806 | S. cerevisiae deletion strains, locus YOR080W, strain dia2, active compounds read low 0.889 | S. cerevisiae deletion strains, locus YOR083W, strain WHI5, active compounds read low 0.79 | S. cerevisiae deletion strains, locus YOR106W, strain vam3, active compounds read low 0.737 | S. cerevisiae deletion strains, locus YOR136W, strain idh2, active compounds read low 0.876 | S. cerevisiae deletion strains, locus YOR144C, strain elg1, active compounds read low 0.823 | S. cerevisiae deletion strains, locus YOR184W, strain ser1, active compounds read low 0.557 | S. cerevisiae deletion strains, locus YOR265W, strain rbl2, active compounds read low 0.85 | S. cerevisiae deletion strains, locus YOR270C, strain vph1, active compounds read low 0.409 | S. cerevisiae deletion strains, locus YOR290C, strain snf2, active compounds read low 0.589 | S. cerevisiae deletion strains, locus YOR316C, strain cot1, active compounds read low 0.881 | S. cerevisiae deletion strains, locus YPL051W, strain arl3, active compounds read low 0.725 | S. cerevisiae deletion strains, locus YPL078C, strain atp4, active compounds read low 0.513 | S. cerevisiae deletion strains, locus YPL106C, strain sse1, active compounds read low 0.769 | S. cerevisiae deletion strains, locus YPL240C, strain hsp82, active compounds read low 0.833 | S. cerevisiae deletion strains, locus YPR119W, strain clb2, active compounds read low 0.888 | S. cerevisiae deletion strains, locus YPR163C, strain tif3, active compounds read low 0.72 | S. cerevisiae deletion strains, locus YPR167C, strain met16, active compounds read low 0.851 | S. cerevisiae deletion strains, strain wtn01, active compounds read low 0.757 | S. cerevisiae strains, strain wild type, active compounds read low 0.896
